# Source: PMC4336329 (PLoS ONE, 2015)
# The whole screen tested about 310,000 compounds, of which about 14,000 (4.5%) showed an effect of 50% or more. Effects have a minus sign here. For the sample, strong results were picked, then their nearest neighbours and some compounds at random.
# Target: human ether-à-go-go-related gene (hERG) potassium channel (human, UniProt Q12809)
# Assay: primary screen, population patch clamp on CHO cells stably expressing hERG; higher = less effect of the substance
# 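Further: peak tail current of the secondary pulse compared with the same well before compound.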
# human ether-à-go-go-related gene (hERG) potassium channel, sequence (Q12809 whole entry, looked up): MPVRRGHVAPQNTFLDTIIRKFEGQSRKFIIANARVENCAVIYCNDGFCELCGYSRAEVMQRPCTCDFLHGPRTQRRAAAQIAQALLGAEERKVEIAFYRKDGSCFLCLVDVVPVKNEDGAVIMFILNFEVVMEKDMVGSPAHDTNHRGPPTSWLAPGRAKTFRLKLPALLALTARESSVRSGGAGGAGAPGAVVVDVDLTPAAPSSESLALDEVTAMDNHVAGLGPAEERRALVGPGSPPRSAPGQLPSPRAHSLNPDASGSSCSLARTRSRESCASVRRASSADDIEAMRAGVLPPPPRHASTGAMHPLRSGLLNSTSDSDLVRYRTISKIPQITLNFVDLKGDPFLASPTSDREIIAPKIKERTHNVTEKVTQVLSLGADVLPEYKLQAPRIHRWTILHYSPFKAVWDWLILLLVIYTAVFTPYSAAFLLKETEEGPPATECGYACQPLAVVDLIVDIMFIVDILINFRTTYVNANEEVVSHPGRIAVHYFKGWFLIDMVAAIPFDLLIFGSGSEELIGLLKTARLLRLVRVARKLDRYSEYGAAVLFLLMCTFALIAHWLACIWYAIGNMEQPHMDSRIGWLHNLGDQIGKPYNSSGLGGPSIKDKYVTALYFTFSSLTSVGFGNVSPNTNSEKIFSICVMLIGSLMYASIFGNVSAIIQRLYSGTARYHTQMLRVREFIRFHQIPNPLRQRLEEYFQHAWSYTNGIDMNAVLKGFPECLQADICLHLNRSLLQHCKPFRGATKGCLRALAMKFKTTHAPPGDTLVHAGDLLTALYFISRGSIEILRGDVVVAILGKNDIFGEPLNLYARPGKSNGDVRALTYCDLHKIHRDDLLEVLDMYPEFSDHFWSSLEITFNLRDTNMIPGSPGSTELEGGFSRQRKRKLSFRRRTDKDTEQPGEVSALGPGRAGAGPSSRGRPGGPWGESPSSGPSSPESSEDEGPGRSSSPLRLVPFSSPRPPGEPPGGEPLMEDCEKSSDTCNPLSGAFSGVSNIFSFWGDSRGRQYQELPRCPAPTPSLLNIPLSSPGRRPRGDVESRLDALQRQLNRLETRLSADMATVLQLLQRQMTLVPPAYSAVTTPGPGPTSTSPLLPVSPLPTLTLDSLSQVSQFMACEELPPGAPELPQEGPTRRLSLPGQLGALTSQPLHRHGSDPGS
row,Structure (SMILES),"hERG current change (%, negative = inhibition) at 10uM [%]"
1,Cc1cccc(C)c1NC(=S)N1CCOCC1,9.99
2,C/C(=N\NC(=O)COc1ccccc1F)c1cc2ccccc2o1,3.99
3,CN(C)CCCNCCCNC(=O)/C=N/O,10.2
4,O=C(/C=C/c1cccc([N+](=O)[O-])c1)N1CCN(c2ccccc2F)CC1,-38.9
5,CCN(Cc1ccccc1)S(=O)(=O)c1ccc(C(=O)N(CCCN(C)C)c2nc3c(F)cccc3s2)cc1.Cl,-66.3
6,COc1ccccc1CCNC(=O)/C(=C/c1cccnc1)NC(=O)c1ccccc1,-33.9
7,O=C(Nc1ccccc1C(F)(F)F)c1ccc(CN2CCC(Cc3ccccc3)CC2)cc1,-42.4
8,CC(=O)Oc1ccc2oc(=O)c3c(c2c1)CCCN3C(=O)CN1CCOCC1,1.97
9,Cc1cccc(C)c1NC(=O)c1cccc2c1C(=O)N(C1CCCCC1)C2,-7.01
10,Cc1ccc(S(=O)(=O)N(CC(=O)Nc2cccnc2)c2ccccc2C)cc1,-16.4
11,Cc1ccccc1C(=O)Oc1ccc2ccc(O)cc2c1,14.5
12,CCOC(=O)Cc1csc(NC(=O)CSc2nnc(-c3ccncc3)n2Cc2ccco2)n1,-5.63
13,COC(=O)c1ccc(C(=O)OC)c(NC(=S)N2CCN(c3ccccc3)CC2)c1,-19.1
14,Cc1c(C(=O)Nc2ccccc2C(=O)N2CCCC2)cccc1[N+](=O)[O-],9.76
15,CC12C=CC3(O1)C(C(=O)N1CCCOC13)C2C(=O)O (centres unmarked),-2.54
16,COc1ccc(-c2noc(N3CCCC(C(=O)Nc4ccccc4F)C3)n2)cc1 (centres unmarked),15.5
17,CCN1CCN(CCNC(=O)c2ccc(CS(=O)(=O)c3ccccc3C)o2)CC1,-1.23
18,CCN(CC)CCn1c2c(c(SCC(=O)Nc3ccc(C(C)C)cc3)nc1=O)CCC2,-56.9
19,O=C(O)Cc1sc(Nc2ccc(F)cc2)nc1-c1cccs1,15.3
20,CC1(OC(=O)CCc2ccccc2)C(=O)C=C2C=C(c3ccc(C#N)cc3)N(CCc3c[nH]c4ccccc34)C=C2C1=O (centres unmarked),-7.98

row,Structure (SMILES),"hERG current change (%, negative = inhibition) at 10uM [%]"
1,COc1ccc(F)cc1C(=O)C1CCCN(Cc2cnc(N3CCCC3)s2)C1 (centres unmarked),-29.4
2,COc1ccc2ccccc2c1CN(C)Cc1ccccc1.O=C(O)C(=O)O,-51.7
3,CCc1[nH]nc2c1C(C(C)C)C(C#N)=C(N)O2 (centres unmarked),10.8
4,CN1CCN(c2ncnc3nc[nH]c23)CC1,18.5
5,COc1ccccc1CC(=O)Nc1ccc(S(=O)(=O)N2CC(C)CC(C)C2)cc1 (centres unmarked),-7.25
6,CCCC[C@@H]1CNC(=S)N1CCCC,11
7,Cc1ccc(-c2nnc(N)o2)cc1,9.43
8,COC(=O)C1Cc2ccccc2CN1S(=O)(=O)c1ccc(C)cc1 (centres unmarked),1.57
9,CSCCC(NC(=O)COc1ccccc1)C(=O)OCc1ccc([N+](=O)[O-])cc1 (centres unmarked),-70.8
10,COc1ccc(CN2CCCC(CNC(=O)c3ccc(F)cc3)C2)c(F)c1 (centres unmarked),-75.4
11,Cc1scc(C(=O)N/N=C/c2ccco2)c1C,2.52
12,O=C(CN(Cc1ccccc1)S(=O)(=O)c1ccc(Cl)cc1)NCC1CCCO1 (centres unmarked),-9.79
13,Cc1ccc(C(=O)N2CCN(c3ccc(NC(=O)c4ccc(Br)o4)cc3)CC2)cc1,-68.8
14,Cc1ccccc1S(=O)(=O)Cc1ccc(C(=O)NCCCN2CCN(C)CC2)o1,-1.6
15,O=C(NC1CCCCC1)C(c1ccccc1F)N(Cc1ccco1)C(=O)c1ccccn1 (centres unmarked),-4.03
16,CN(C1CCCCC1)S(=O)(=O)c1ccccc1,-7.01
17,S=C1NCN(CCc2ccccc2)CN1Cc1ccccc1,14.8
18,COc1ccc(NC(=O)c2ccc(Cl)c(S(=O)(=O)N3CCc4ccccc4C3)c2)cn1,-46.8
19,CC(NC(=O)NC1CCCCC1)C(c1cccs1)N1CCN(Cc2ccccc2)CC1 (centres unmarked),-56.7
20,COc1ccccc1NC(=O)CN1CCC(C(=O)c2ccc(F)cc2)CC1,-38.5

row,Structure (SMILES),"hERG current change (%, negative = inhibition) at 10uM [%]"
1,Cc1cccc(NC(=O)CSCC(=O)N=c2sccn2C)c1,-20.2
2,CCNc1nc(NCC)nc(N/N=C/c2ccccc2)n1,4.81
3,O=C(O)c1ccccc1C(=O)c1ccc(Sc2ccc(Cl)cc2)c([N+](=O)[O-])c1,6.94
4,CC(C#N)Sc1ncnc2sc3c(c12)CCC3 (centres unmarked),0.835
5,COc1ccc(N2C(=O)CSC2c2ccc([N+](=O)[O-])cc2)cc1 (centres unmarked),-37.3
6,CC1CCCN(c2nc(NCc3ccco3)nc(N)c2[N+](=O)[O-])C1 (centres unmarked),-54.3
7,CN(CC(=O)Nc1ccc(Cl)c(Cl)c1)Cc1nnc(-c2ccc(F)cc2)o1,-63.3
8,CC(C)(CNC(=O)COc1ccccc1Cc1ccccc1)N1CCOCC1,-55.6
9,N=c1c(C(=O)NCC2CCCO2)cc2c(=O)n3ccccc3nc2n1Cc1cccnc1 (centres unmarked),-72.9
10,O=C(/C=C/c1ccccc1)N1CCC(c2ccccc2)C1 (centres unmarked),-57.6
11,CC(=O)N1CCN(CC(O)COc2ccc(Br)cc2)CC1.O=C(O)C(=O)O (centres unmarked),-10.7
12,COc1ccc(NS(=O)(=O)c2cccc(C(=O)NCC(c3ccccc3OC)N3CCCC3)c2)cc1 (centres unmarked),-55.4
13,COCCNC(=O)Cn1nc(-c2ccc(Cl)cc2)c2ccccc2c1=O,8.83
14,COc1ccccc1C1N(c2cc(Cl)ccc2OC)C(=O)C2CCCN21 (centres unmarked),1.23
15,CC1CCc2nn(CC(=O)Nc3ccc(F)cc3F)cc2C1 (centres unmarked),-2.61
16,COc1cccc(C(=O)Nc2ccc3nc(N4CCOCC4)cc(C)c3c2)c1,-55
17,O=C1CC(N2CCN(c3ccc(F)cc3)CC2)C(=O)N1Cc1cccs1 (centres unmarked),-42.5
18,O=C(Nc1cccnc1)c1cc(-c2ccccc2)on1,5.06
19,CCOC(=O)/C=c1\s/c(=C(\C#N)C(=O)NC)n(-c2ccccc2)c1=O,10.6
